In PubChem BioAssay (Tox21):
Inconclusive results are not listed. Activity calls are given as the source filed them. Calls come from the whole dose curve.

Experiment: qHTS assay to identify small molecule agonists of the endoplasmic reticulum stress response signaling pathway - cell viability counter screen (AID 1159517); note: nearly all actives have a fitted effect of over 50% in size
Conditions: ESRE-bla HeLa viability, CellTiter-Glo luminescence, 5 h; series mostly up to 61 µM
Excerpt: U.S. Tox21 Program National Center for Advancing Translational Sciences [NCATS] NIH Chemical Genomics Center [NCGC] U.S. Environmental Protection Agency [EPA] National Institutes of Environmental Health Sciences [NIEHS] National Toxicology Program [NTP] U.S. Food and Drug Administration [FDA] Tox21 Assay Overview: Endoplasmic Reticulum (ER) plays an important role in cellular signaling, protein folding/maturation, stress response, lipid biosynthesis, calcium storage and release etc. Under stress conditions, proteins in ER misfold or unfold, and leading to the expression of ER stress responsive genes. ER stress has been associated with a variety of pathophysiological conditions such as cancer, inflammation, neurodegenerative diseases, diabetes, ischemic heart disease etc. To identify the compounds that induce ER stress response, an ER stress reporter cell line, CellSensor ESRE-bla HeLa (Life Technologies, Carlsbad, CA) containing a beta-lactamase reporter gene under control of the Endoplasmic reticulum Stress Response Element (ESRE) was used to screen Tox21 10K compound library. The cytotoxicity of the Tox21 compound library against the ESRE-bla HeLa cell line was tested in parallel by measuring cell viability using the CellTiter-Glo assay in the same wells.
Tox21 Assay Protocol Summary: ESRE-bla HeLa cells were dispensed at 1,500 cells/6 uL of assay medium per well into black wall/clear-bottom 1536-well plates using a Multidrop Combi (ThermoFisher Scientific, Waltham, MA) dispenser. After the assay plates were incubated at 37 C and 5% CO2 for an overnight, 23 nL of compounds dissolved in DMSO, positive controls or DMSO only was transferred to the assay plate by a Pintool station (Kalypsys, San Diego, CA). The assay plates were incubated at 37 C and 5% CO2 for 5 hr. One uL of LiveBLAzer B/G FRET substrate (Life Technologies) was added using a FRD (Flying Reagent Dispenser, Aurora Discovery, San Diego, CA) and the plates were incubated at room temperature for 2 hr. Fluorescence intensity (405 nm excitation, 460 nm and 530 nm emissions) was measured using an Envision plate reader (PerkinElmer, Shelton, CT). For cytotoxicity, 4 ul/well of CellTiter-Glo reagent was added into the assay plates using an FRD. After 30 min incubation at room temperature, the luminescence intensity was measured using a ViewLux plate reader (PerkinElmer).

Q: Which outcome does the source give for `C/C=C1\C(=O)C[C@H]2[C@@H]3CCC4=CC(=O)CC[C@]4(C)[C@H]3CC[C@]12C` here?
A: inactive

Q: For `CC(=O)c1ccc(C)cc1`, which outcome is on record?
A: inactive

Q: With `CCN1CCCC(OC(=O)C(c2ccccc2)c2ccccc2)C1` (stereo not given) as the molecule, how does the outcome read?
A: inactive

Q: For `COC(=O)CCCCCCCCC(=O)OC`, which outcome is on record?
A: inactive

Q: For `CC(C)CCOC(=O)CC(C)C`, which outcome is on record?
A: inactive

Q: Which outcome does the source give for `C=C(C)C(=O)OCCCCCCCCCCCCCCCCCC` here?
A: inactive

Q: With `O=C(O)Cc1cc(I)c(Oc2cc(I)c(O)c(I)c2)c(I)c1` as the molecule, how does the outcome read?
A: inactive

Q: With `CC(C)CCCCCCN` as the molecule, how does the outcome read?
A: inactive

Q: Which outcome does the source give for `CN(C)C(=O)C(CCN1CCC(O)(c2ccc(Cl)cc2)CC1)(c1ccccc1)c1ccccc1` here?
A: inactive

Q: With `COCc1ccc(COC)cc1` as the molecule, how does the outcome read?
A: inactive

Q: With `CCCCCCCCC=O` as the molecule, how does the outcome read?
A: inactive

Q: Which outcome does the source give for `COC[C@H](c1ccc(C(F)(F)F)cc1)N1CCN(C2(C)CCN(C(=O)c3c(C)ncnc3C)CC2)C[C@H]1C` here?
A: inactive

Q: For `CSc1ccc(C=O)cc1`, which outcome is on record?
A: inactive

Q: For `CN(C)CCOC(c1ccc(Cl)cc1)c1ccccn1` (stereo not given), which outcome is on record?
A: inactive

Q: With `CCCCC1CCCCC(=O)O1` (stereo not given) as the molecule, how does the outcome read?
A: inactive

Q: Which outcome does the source give for `CCCC(C)CO` (stereo not given) here?
A: inactive

Q: With `NC(CS)C(=O)O` (stereo not given) as the molecule, how does the outcome read?
A: inactive

Q: Which outcome does the source give for `C1COCCO1` here?
A: inactive

Q: Which outcome does the source give for `Nc1nc2c(ncn2CCC(CO)CO)c(=O)[nH]1` here?
A: inactive

Q: For `CCC(C)OC(=O)N1CCCCC1CCO` (stereo not given), which outcome is on record?
A: inactive

Q: For `CCCCCOC(=O)Nc1nc(=O)n([C@@H]2O[C@H](C)[C@@H](O)[C@H]2O)cc1F`, which outcome is on record?
A: inactive

Q: Which outcome does the source give for `O=c1[nH]c2ccccc2c(=O)n1CCCl` here?
A: inactive

Q: With `C=CCn1c(=O)n([C@@H]2O[C@H](CO)[C@@H](O)[C@H]2O)c2nc(N)[nH]c(=O)c21` as the molecule, how does the outcome read?
A: inactive

Q: With `Cc1ccccc1C(=O)O` as the molecule, how does the outcome read?
A: inactive

Q: Which outcome does the source give for `CN(C)C(=O)Nc1ccccc1` here?
A: inactive

Q: For `Cc1c(C)n(CCN(C)C)c2ccc(C(=O)OCCN(C)C)cc12`, which outcome is on record?
A: inactive

Q: With `CC(=O)N[C@@H](CCC(N)=O)C(=O)O` as the molecule, how does the outcome read?
A: inactive

Q: Which outcome does the source give for `Oc1ccc2c(c1)OC[C@@H](N1CCC(O)(c3ccc(F)cc3)CC1)[C@H]2O` here?
A: inactive

Q: For `CCCCCCC(CCCCCCCCCCC(=O)OCC(COC(C)=O)OC(C)=O)OC(C)=O` (stereo not given), which outcome is on record?
A: inactive

Q: Which outcome does the source give for `CC1CCN(CCCC(=O)c2ccc(F)cc2)CC1` here?
A: inactive

Q: For `CCCOc1ccccc1-c1nc2n[nH]nc2c(=O)[nH]1`, which outcome is on record?
A: inactive

Q: For `COc1ccc(N=[N+]([O-])c2ccc(OC)cc2)cc1`, which outcome is on record?
A: inactive

Q: For `[O-][N+](=Nc1ccccc1)c1ccccc1`, which outcome is on record?
A: inactive

Q: Which outcome does the source give for `COc1ccc2cc(C=O)ccc2c1` here?
A: inactive

Q: With `CN1[C@@H]2CC[C@H]1CC(NC(=O)n1c(=O)[nH]c3ccccc31)C2` (stereo not given in full) as the molecule, how does the outcome read?
A: inactive

Q: With `CCCCOCC(C)OCC(C)O` (stereo not given) as the molecule, how does the outcome read?
A: inactive

Q: With `Cc1c(F)cc2c(=O)c(C(=O)O)cn3c2c1CCC3C` (stereo not given) as the molecule, how does the outcome read?
A: inactive

Q: With `C[C@H](O)C(=O)Nc1c(I)c(C(=O)NC(CO)CO)c(I)c(C(=O)NC(CO)CO)c1I` as the molecule, how does the outcome read?
A: inactive

Q: With `Cc1ccc(Nc2ccc(O)c3c2C(=O)c2ccccc2C3=O)cc1` as the molecule, how does the outcome read?
A: inactive

Q: For `COc1ccc(NC(C)=O)cc1`, which outcome is on record?
A: inactive
